For 39 molecules, outcome results are on record in PubChem BioAssay AID720690 (Broad Institute, 2013).

Structures are written as SMILES. Results with a measured potency or affinity are listed apart. Calls of active or inactive are those of the source.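 The calls were made as follows: active = every repeat run showing a signal drop whose fitted half-maximal concentration is at most twice the top tested concentration; inconclusive = repeat runs disagree, or flat partial drop, or poor fit; inactive = the rest.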

A short description of this experiment: HEK293T cytotoxicity, dose response, cytotoxicity control for miR-122 modulator project, cell-based, activator set, cherry-pick (AID 720690). The note with it: HEK293T viability, CellTiter-Glo luminescence, 48 h; series mostly up to 26 µM.
Turning to `CNC(=O)C[C@H]1CC[C@H]2[C@H](COc3ccc(NC(=O)c4cccc(F)c4)cc3C(=O)N2C)O1`, the outcome was inactive. As for `C[C@H]1CN([C@@H](C)CO)S(=O)(=O)c2ccc(-c3ccc(C(=O)N(C)C)cc3)cc2O[C@H]1CN(C)C(=O)C1CCC1`, the entry is “inactive”; as for `Cc1cc2[nH]c3c4ccccc4nc(C)c3c2cc1C`, “inactive”.

Regarding `COc1ccc(-c2oc3ncnc(NCCCN4CCOCC4)c3c2-c2ccc(OC)cc2)cc1`, the result was inactive. As for `Fc1ccccc1-c1nc(-c2ccncc2)no1`, the entry is “inactive”; as for `CCN(CC)CCOc1cccc(C(C)C)c1`, “inactive”. The entry for `C[C@@H]1CN([C@H](C)CO)S(=O)(=O)c2ccc(C3=CCCCC3)cc2O[C@@H]1CN(C)C(=O)Nc1ccc2c(c1)OCO2` is “inactive”; for `CCCNC(=O)C[C@@H]1CC[C@@H]2[C@@H](COc3ccc(NC(=O)Nc4ccccc4F)cc3C(=O)N2C)O1` it is “inactive”. As for `Cc1ccc(-c2noc(CCC(=O)Nc3ccccc3C)n2)cc1`, the entry is “inactive”; as for `COCC(=O)Nc1ccc2c(c1)C(=O)N(C)[C@@H]1CC[C@@H](CC(=O)NCc3ccc(OC)cc3)O[C@H]1CO2`, “inactive”; as for `O=C(Nc1ccccc1)N1C[C@@H]2[C@H](c3ccccc31)[C@H](CO)N2Cc1cocn1`, “inactive”. Turning to `COc1ccc(S(=O)(=O)Nc2cccc3c2O[C@H](CN(C)CC2CCCCC2)[C@@H](C)CN([C@H](C)CO)C3=O)cc1`, the molecule was classed as inactive. As for `CN1C(=O)c2cc(NC(=O)Nc3ccccc3Cl)ccc2OC[C@H]2O[C@H](CC(=O)O)CC[C@@H]21`, the entry is “inactive”; as for `CCCC#Cc1ccc2c(c1)O[C@H](CN(C)C(=O)COC)[C@H](C)CN([C@@H](C)CO)S2(=O)=O`, “inactive”. The entry for `Cc1cccc(NC(=O)Nc2ccc3c(c2)C(=O)N(C)[C@@H]2CC[C@H](CC(=O)NCc4ccccc4Cl)O[C@H]2CO3)c1` is “inactive”; for `C[C@@H]1CN([C@@H](C)CO)C(=O)Cc2cc(NC(=O)Nc3ccc(C(F)(F)F)cc3)ccc2O[C@H]1CN(C)CC1CCCCC1` it is “inactive”; for `COCC(=O)N(C)C[C@H]1Oc2cc(-c3ccccc3F)ccc2S(=O)(=O)N([C@@H](C)CO)C[C@H]1C` it is “inactive”. The entry for `COc1cc(C(=O)Nc2ccc(S(=O)(=O)N3CCCCC3C)cc2)cc(OC)c1OC` (centres undefined) is “inactive”. As for `O=C(Nc1ccccc1F)N1C[C@H]2[C@@H](c3ccccc31)[C@@H](CO)N2C(=O)C1CC1`, the result was inactive.

As for `C/C=C/c1ccc([C@H]2[C@@H](CO)N(Cc3ccccn3)[C@@H]2CNC(=O)CC)cc1`, the molecule was called inactive.

Take `COC(=O)C[C@@H]1CC[C@@H]2[C@@H](COc3ccc(NC(=O)c4cc(F)cc(F)c4)cc3C(=O)N2C)O1`: the molecule was called inactive. As for `O=C(c1ccccc1)N1C[C@H]2[C@@H](c3ccccc31)[C@@H](CO)N2C(=O)CN1CCOCC1`, the entry is “inactive”; as for `CCCc1ccc(S(=O)(=O)NCCc2ccncc2)cc1`, “inactive”; as for `COc1ccc(CNCCC(c2ccc(OC)cc2)c2ccccc2OC)cc1` (centres undefined), “inactive”. As for `COC(=O)C[C@H]1CC[C@@H]2[C@H](COc3ccc(NC(=O)c4cccs4)cc3C(=O)N2C)O1`, the molecule was called inactive. Regarding `CCNC(=O)C[C@H]1CC[C@H]2[C@H](COc3ccc(NS(C)(=O)=O)cc3C(=O)N2C)O1`, the molecule was called inactive. The entry for `c1ccc(CCCNCCCn2cnc3c(OCc4ccccc4)ncnc32)cc1` is “inactive”; for `CC(C)NC(=O)N1C[C@@H]2[C@H](c3ccccc31)[C@@H](CO)N2C(=O)c1cccnc1` it is “inactive”.

As for `CCNC(=O)Nc1ccc2c(c1)C(=O)N(C)[C@H]1CC[C@H](CC(=O)NCCN3CCCC3)O[C@@H]1CO2`, the result was inactive. The entry for `O=c1c2c3c(sc2nc2n1CCC2)CCCC3` is “inactive”; for `CCN(C[C@H]1[C@H](c2ccccc2)[C@@H](CO)N1S(C)(=O)=O)C(=O)C1CC1` it is “inactive”; for `CCCN(C[C@@H]1N[C@@H](CO)[C@H]1c1ccc(-c2cccnc2)cc1)C(C)=O` it is “inactive”. As for `Fc1ccc(CN2CCN(c3ncnc4scc(-c5ccc(F)cc5)c34)CC2)cc1`, the entry is “inactive”; as for `CO[C@H]1CN(C)C(=O)c2cc(NC(=O)c3cccc(Oc4ccccc4)c3)ccc2OC[C@@H](C)NC[C@H]1C`, “inactive”. As to `CN(C)C(=O)c1ccc(NC(=O)c2cc(-n3cnnc3)ccc2Cl)cc1`, the molecule was called inactive.

Consider `CN1C(=O)c2cc(NC(=O)c3ccc4c(c3)OCO4)ccc2OC[C@H]2O[C@@H](CC(=O)O)CC[C@@H]21`, for which the molecule was classed as inactive. The entry for `CC(=O)N(C)C[C@H]1Oc2cc(C#Cc3ccc(F)cc3)ccc2S(=O)(=O)N([C@H](C)CO)C[C@H]1C` is “inactive”.

Regarding `COCC(=O)N(C[C@H]1[C@H](c2ccccc2)[C@@H](CO)N1C(=O)NC(C)C)C(C)C`, the result was inactive.

`CCCNC(=O)C[C@@H]1CC[C@H]2[C@@H](COc3ccc(NC(=O)c4ccc(C(F)(F)F)cc4)cc3C(=O)N2C)O1`: the molecule was classed as inactive.
